From PubChem
Only a selection was taken, and hits are over-represented in it overall.
PglD inh: PglD (C. jejuni) enzyme inhibition | purified PglD enzyme, DTNB colorimetric CoA detection | inhibition, % at 12.5 µM | 360,000 compounds, 0.098% hits | AID 602405; in the data active means inhibition above about 16%, passing the limit was not always enough; inconclusive means no clear call, values can overlap the other calls
DENV2 CPE rescue: inhibitors of DENV2 cytopathic effect; DENV2-infected cells, cytopathic effect rescue, plate reader; CPE inhibition, % at 9.99 µM; 350,000 compounds, 1.7% hits; AID 651640; in the data active means CPE inhibition above about 20%, passing the limit was not always enough; inconclusive means no clear call, values can overlap the other calls; tested in BHK-21 cells;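 further: 0% = median of neutral control wells and 100% = median of positive control wells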
Rtt109 Vps75: blocks Candida albicans Rtt109/Vps75 acetyltransferase activity; 330,000 compounds, 0.16% hits; inhibition, % at 34.9 µM; AID 540336; purified Rtt109/Vps75, ThioGlo CoA-SH fluorescence, 4 h; Q5AAJ8;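 active means inhibition of at least 50% in every replicate; inconclusive means best replicate reaches 50% inhibition but some replicates fall short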
Target sequence (Q5AAJ8 whole entry, looked up): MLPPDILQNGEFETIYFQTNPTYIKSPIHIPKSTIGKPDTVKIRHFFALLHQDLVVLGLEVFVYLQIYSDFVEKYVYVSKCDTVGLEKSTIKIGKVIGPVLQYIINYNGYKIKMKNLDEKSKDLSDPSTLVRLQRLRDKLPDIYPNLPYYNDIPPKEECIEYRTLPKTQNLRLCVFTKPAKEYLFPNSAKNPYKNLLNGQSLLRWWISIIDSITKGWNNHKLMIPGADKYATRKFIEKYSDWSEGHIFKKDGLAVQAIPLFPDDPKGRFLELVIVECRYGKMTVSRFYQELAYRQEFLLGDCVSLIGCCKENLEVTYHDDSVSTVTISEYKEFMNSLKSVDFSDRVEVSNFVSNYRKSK
N-glyco inh: N-linked glycosylation inhibition; reporter increase, % at 12.5 µM; 360,000 compounds, 0.23% hits; D54 ERlucT glycosylation luciferase reporter, 24 h; percent of 100 nM tunicamycin response;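 active means mean luciferase reporter signal, scaled so untreated is 0 and the glycosylation-blocking control 100, at or above a set limit in every replicate; inconclusive means mean reaches the limit but not every replicate does; inactive means mean below the limit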;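 further: luciferase carries N-glycosylation sites so blocking glycosylation raises the light; 0% = median of neutral control wells and 100% = median of 100 nM tunicamycin wells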
* hit, by the source's call; ? = inconclusive; . = no result shown; + = active, no number.

SMILES | PglD inh | DENV2 CPE rescue | Rtt109 Vps75 | N-glyco inh
COc1ccc(Cc2nnc(NC(=O)c3ccccc3Cl)s2)cc1OC | 2 | 41* | 0 | 2
O=C1NC(Cc2ccccc2)c2nc3ccc(Cl)cc3c(=O)n2-c2cc(Cl)ccc21 (centres undefined) | . | -12 | . | .
Cc1noc(C)c1NC(=O)N(C)C[C@@H]1Oc2ncc(C#CCN(C)C)cc2C(=O)N([C@@H](C)CO)C[C@@H]1C | 2 | 25* | . | .
COc1cccc(S(=O)(=O)Nc2ccc3c(c2)C(=O)N(C)C[C@@H](OC)[C@@H](C)CN(C(=O)Cc2cccnc2)[C@H](C)CO3)c1 | -2 | 52* | . | .
CCS(=O)(=O)Nc1ccc2c(c1)C(=O)N(C)C[C@H](OC)[C@H](C)CN(C(=O)CN(C)C)[C@H](C)CO2 | -1 | 0 | . | .
COCC(=O)N1[C@@H](C#N)[C@@H](c2ccc(C3=CCCCC3)cc2)[C@@H]1CO | 6 | 24* | . | .
Cc1noc(C)c1NC(=O)N(C)C[C@H]1Oc2ccc(NS(C)(=O)=O)cc2C(=O)N([C@@H](C)CO)C[C@H]1C | 3 | 4 | . | .
Cc1noc(C)c1S(=O)(=O)Nc1ccc2c(c1)C(=O)N([C@@H](C)CO)C[C@H](C)[C@H](CN(C)S(=O)(=O)c1ccccc1)OCCCC[C@@H](C)O2 | 0 | -12 | . | .
CCOC(=O)[C@@H]1[C@H]2COc3ccc(Br)cc3[C@H]2N2C(=O)N(c3ccc(C)cc3)C(=O)[C@]12C | 0 | 4 | 6 | -2
CCOc1ccccc1N1CCN(C(=O)c2cccc(-c3ccc(O)cc3)c2)CC1 | 4 | . | 12 | 0
COc1ccc([C@H]2N[C@]3(CCCN(Cc4ccc(C)cc4)C3=O)[C@H]3C(=O)N(C)C(=O)[C@@H]23)cc1 | 3 | 5 | . | 2
C[C@@H]1CN([C@H](C)CO)C(=O)CCCn2nncc2CO[C@@H]1CN(C)C(=O)Nc1ccccc1 | 2 | 3 | . | .
CCC(CC)Nc1ccc(C(CC(N)=O)NC(=O)Cc2ccc(Br)cc2)cc1[N+](=O)[O-] (centres undefined) | -5 | 1 | 5 | 50*
CN1CCN(C(=O)C[C@H]2CC[C@H]3[C@@H](COC[C@@H](O)CN3C(=O)C3CC3)O2)CC1 | 4 | 4 | . | .
CC(C)NC(=O)N(C)C[C@@H]1OCCCC[C@@H](C)Oc2ccc(NS(=O)(=O)c3cccs3)cc2C(=O)N([C@H](C)CO)C[C@@H]1C | 8 | 55* | . | .
COc1ccc(C2=Nn3c(nnc3-c3ccco3)SC2)cc1 | 0 | . | 13 | 25*
COc1cccc(S(=O)(=O)N(C)C[C@@H]2Oc3cc(C4=CCCC4)ccc3S(=O)(=O)N([C@H](C)CO)C[C@H]2C)c1 | -4 | 55* | . | .
COc1ccccc1S(=O)(=O)N[C@H]1C=C[C@H](CC(=O)N2CCCCC2)O[C@H]1CO | -2 | -1 | . | .
CC(=O)N(C)C[C@H]1Oc2ncc(-c3ccc(F)cc3)cc2C(=O)N([C@@H](C)CO)C[C@H]1C | -2 | 10 | . | .
CS(=O)(=O)c1ccc(N)c(SSc2cc(S(C)(=O)=O)ccc2N)c1 | 1 | 3 | 182* | 1
O=C(CSc1cnc2ccccc2n1)c1ccc(F)cc1 | . | 33* | -6 | -19
O=C(O)C(Cc1ccc(Cl)cc1)NS(=O)(=O)c1ccc(Cl)cc1 (centres undefined) | 3 | 23* | -7 | 0
CC1(C)CC[C@]2(C(=O)O[C@@H]3O[C@H](CO)[C@@H](O)[C@H](O)[C@H]3O)CC[C@]3(C)C(=CCC4[C@@]5(C)CC[C@H](O[C@@H]6O[C@H](C(=O)O)[C@@H](O[C@H]7OC[C@@H](O)[C@@H](O)[C@@H]7O)[C@H](O)[C@H]6O)C(C)(C)C5CC[C@]43C)[C@@H]2C1 (some centres undefined) | 0 | 81* | 5 | 1
CN(C)CC(=O)N1[C@@H]2c3ccc(-c4ccccc4)c(=O)n3C[C@@H]2[C@@H](CO)[C@@H]1C(=O)NC1CCC1 | -3 | 0 | . | .
CCN1/C(=C/c2sc(-c3ccccc3C)c[n+]2C)Sc2ccccc21 | . | -3 | -1 | 36*
SMILES | PglD inh | DENV2 CPE rescue | Rtt109 Vps75 | N-glyco inh
CCCC(=O)Nc1ccc2c(c1)c1ccccc1n2CC | . | -5 | -3 | 6
N#Cc1c(Nc2ccccc2C(F)(F)F)s[nH]c1=O | 18 | -1 | . | 0
C[C@H]1CN([C@@H](C)CO)C(=O)c2cc(NS(=O)(=O)c3ccccc3)ccc2O[C@H]1CN(C)C | 4 | 1 | . | .
O=C(C[C@H]1CC[C@@H]2[C@H](COC[C@@H](O)CN2C(=O)c2ccncc2)O1)NC1Cc2ccccc2C1 | 2 | 10 | . | .
COc1ccc(-c2cn(CC[C@@H]3CC[C@@H](NC(=O)Cc4ccccn4)[C@H](CO)O3)nn2)cc1 | 2 | -1 | . | .
Cc1ccc(S(=O)(=O)N[C@@H]2C=C[C@@H](CC(=O)NCc3ccc(Cl)c(Cl)c3)O[C@H]2CO)cc1 | 3 | ? | . | .
COc1ccc(Cc2nnc(NC(=O)c3ccccc3F)s2)cc1OC | -7 | -3 | 3 | 0
CCn1cc(C(=O)NC(C)CCc2ccccc2)c(=O)c2cc(S(=O)(=O)N(C)C)ccc21 (centres undefined) | 3 | 51* | -17 | -3
O=C(Nc1ccccc1F)N1CC(=O)N2[C@H](CO)[C@@H](c3ccc(C#Cc4ccc(F)cc4)cc3)[C@H]2C1 | . | 4 | . | .
CCS(=O)(=O)Nc1ccc2c(c1)C(=O)N(C)C[C@H](OC)[C@H](C)CN(C(C)=O)[C@H](C)CO2 | -2 | 24* | . | .
COCC(=O)N1CC(=O)N2[C@H](C1)[C@H](c1ccc(C#CC3CC3)cc1)[C@@H]2CO | . | -2 | . | .
O=C(CSc1ncnc2c1oc1ccccc12)Nc1cccc(C(F)(F)F)c1 | 1 | 37* | -11 | 1
C[C@H](CO)N1C[C@H](C)[C@H](CN(C)C(=O)CCC(F)(F)F)OCCCC[C@H](C)Oc2ccc(NC(=O)c3ccccc3)cc2C1=O | -3 | 21* | . | .
CCN(C[C@H]1N[C@@](Cc2ccccc2)(C(=O)OC)[C@H]2C(=O)N(C)C(=O)[C@@H]12)S(=O)(=O)c1ccc(OC(F)(F)F)cc1 | -8 | 84* | -1 | -4
CC(C)NC(=O)N(C)C[C@@H]1Oc2ccc(NC(=O)CCC(F)(F)F)cc2C(=O)N([C@@H](C)CO)C[C@H]1C | 0 | -12 | . | .
Cc1cccc(C)c1Cn1c(C)c(C(=O)NCc2ccc(C#N)cc2)sc1=O | -5 | -3 | . | -8
C[C@@H]1CN([C@@H](C)CO)C(=O)c2cc(NS(=O)(=O)c3cccs3)ccc2O[C@@H](C)CCCCO[C@@H]1CN(C)C(=O)Nc1ccc(C(F)(F)F)cc1 | . | -1 | . | .
C[C@@H]1CN([C@@H](C)CO)C(=O)c2cccc(NS(=O)(=O)c3cn(C)cn3)c2O[C@@H]1CN(C)S(=O)(=O)c1cn(C)cn1 | 0 | 27* | . | .
CC(=O)Nc1ccc2c(c1)C(=O)N(C)[C@@H]1CC[C@@H](CC(=O)NCc3ccccc3Cl)O[C@@H]1CO2 | -3 | ? | . | .
CN(c1cccc(NC(=O)c2ccc(C(C)(C)C)cc2)c1)S(C)(=O)=O | 4 | 21* | 1 | -11
Cc1noc(C)c1S(=O)(=O)Nc1cccc2c1O[C@H](CN(C)S(=O)(=O)c1ccccc1)[C@H](C)CN([C@H](C)CO)C2=O | -2 | 54* | . | .
COc1ccc(C(=O)CSC#N)cc1OC | . | 3 | -9 | 26*
CO[C@H]1CN(C)C(=O)c2ccc(NC(=O)c3cnccn3)cc2OC[C@H](C)N(CC2CC2)C[C@@H]1C | . | -9 | . | .
O=C(c1cc(-c2cccs2)on1)N1CCCc2ccccc21 | -3 | 85* | -6 | 0
Cc1noc(C)c1NC(=O)N(C)C[C@H]1OCCCC[C@H](C)Oc2ccc(NC(=O)NC3CCCCC3)cc2C(=O)N([C@@H](C)CO)C[C@@H]1C | -5 | 28* | . | .
COc1cccc(/C=N/NC(=O)c2cc(-c3cccn3C)n[nH]2)c1 | 0 | . | -24 | 4
Cc1ccc2c(c1)[C@H]1[C@H](CO2)[C@H](c2ccccc2)[C@]2(C)C(=O)Nc3ccc(Cl)cc3C(=O)N12 | 7 | 7 | 2 | 13
COc1cccc(S(=O)(=O)N(C)C[C@@H]2Oc3ncc(C#CC(C)C)cc3C(=O)N([C@H](C)CO)C[C@@H]2C)c1 | 4 | -6 | . | .
COc1ccc([C@H]2CC(=O)C=C(c3c(OC)cccc3OC)C2)cc1 | 0 | 0 | 0 | 29*
COc1cc(/C=N/NC(=O)COc2ccccc2[N+](=O)[O-])ccc1OC(=O)c1ccco1 | . | 27* | 3 | -2
